The values below come from ChEMBL document CHEMBL4513216, “Probing the Open Global Health Chemical Diversity Library for Multistage-Active Starting Points for Next-Generation Antimalarials” (ACS Infect Dis, 2020).

Screen size: about 69,000 compounds; about 8,600 (12%) showed an effect of 50% or more. The sample as a whole holds a higher share of strong results than the screen did.

The subject of the experiment is Plasmodium berghei. In words: Screen against P. berghei liver stage (PbLuc), transformed with Luciferase, at 10uM. The experiment is classed as functional, HepG2. As to conditions: tested at 10 uM.
Regarding `O=C(c1cccs1)N1CC[C@@H](N2CCOCC2)[C@@H]1Cc1ccccc1`, the INHIBITION is 19.4%. With `CCn1c(C)nnc1SCCNc1cc(OC)ncn1`, the INHIBITION is 22.1%. Then `Cc1cc(C)cc(N2CC(c3nnc(N)s3)CC2=O)c1` (configuration not stated), with -11.4%. Turning to `CC(C)c1noc(CCNC(=O)NCC2COc3ccccc3O2)n1` (configuration not stated), the INHIBITION is on record as 7.24%. For the compound `CCN(Cc1cnn(C)c1)C[C@H]1CC[C@@H](Cc2ccc(C#N)cc2)O1`, the INHIBITION came out at 6.33%. Turning to `Cc1nc(N2CCCCC2)ncc1-c1cc(=O)[nH]c(N2CCCC2)n1`, the INHIBITION is 68.1%. `Cc1nc(NCCSc2cnn[nH]2)c2c(C)noc2n1`: the INHIBITION amounted to 1.56%. On to `CNc1nc(N2C[C@H](NC(=O)CCOC)[C@@H](C3CC3)C2)nc2c1CCC2`, for which the INHIBITION is recorded as 33.4%. Then `CN(Cc1cc[nH]n1)C(=O)c1cn(Cc2c(F)cccc2F)nn1`, with 19.3%; and `O=C(Cc1ccc(Cl)cc1)N1CCC(O)(C(F)(F)F)C1` (configuration not stated), with -55%.

With `COc1ccc2c(c1)OCC(CNC(=O)c1cnc(NC(C)C)nc1)C2` (configuration not stated), the INHIBITION is -42.8%. Consider `COc1ccc(CN2C[C@@H](OCc3csc(C)n3)[C@H]3COC[C@H]32)cc1`, for which the INHIBITION is -21.5%. With `Cc1cnn(CC2CCCN2Cc2noc(C3CC3)n2)c1` (configuration not stated) the figure was 37.9%; with `O=C(Nc1cc(Cl)ccn1)c1nc(N2CCCC2)ncc1Cl`, -35%; with `Fc1ccc(C2CN(c3ncnc4[nH]ncc34)CCO2)cc1` (configuration not stated), 40.8%. In the case of `O=C(c1ccc2c(c1)COC2)N1CCN(CCO)CC1`, the INHIBITION is listed as 21.5%.

For the compound `COc1ccc(CN2CCC3(CC2)NC(=O)CC3c2ccncc2)cc1` (configuration not stated), the INHIBITION is listed as 30.7%. `Cc1sc2nc(CCN)nc(N3CC(N4CCCCC4)C3)c2c1C`: the INHIBITION worked out at 86.9%. `Cc1cccc(S(=O)(=O)N2C[C@@H]3C[C@H](C(=O)NC4CCC4)[C@H](C2)O3)c1`: the INHIBITION is given as 5.36%.

`COCCC(=O)N1CCC2(CCN(Cc3cccc(F)c3)CC2)CC1`: the INHIBITION stood at 45.1%. Then `Cc1noc(-c2cccnc2N(C)Cc2cscn2)n1`, with 68.8%. In the case of `O=C(Cc1csc(-c2ccccc2F)n1)NCc1ccc(C(=O)O)cc1`, the INHIBITION is 2.61%. As for `O=C(c1ccccc1F)N(CCCO)S(=O)(=O)c1cccs1`, the INHIBITION is listed as 37.7%. With `COCCN1C(=O)C2(CCC(C(=O)Nc3ccc(F)cc3)CC2)N=C1C` (configuration not stated), the INHIBITION amounted to 20.1%. In the case of `Cn1cccc1CNC(=O)CCCc1nnc2ccccn12`, the INHIBITION is given as -23.7%.

In the case of `CCc1nc(CN2CCCN(Cc3cnn(C)c3)CC2)no1`, the INHIBITION was 35.5%. Then `CC(NCC1CCS(=O)(=O)CC1)c1cccc(OC(F)F)c1` (configuration not stated), with 2.97%. With `COCCN(C)C(=O)c1ccccc1-n1cc(CN(C)C)cn1` the figure was -29.8%; with `c1ccc(N2CCC3(COCCN(Cc4cccs4)C3)C2)nc1` (configuration not stated), -7.28%. Turning to `Cc1ncsc1-c1ccn(CC(=O)Nc2cnn(C)n2)n1`, the INHIBITION is listed as 85.7%. With `CC(=O)N1CCN(C(=O)Nc2ccccc2Cl)[C@H]2CS(=O)(=O)C[C@H]21` the figure was 72%; with `CC(C)Cc1noc(CN2CCN(c3nccs3)CC2)n1`, -22.6%; with `COCCN1CCC2(COCc3cnc(N4CCOCC4)nc32)C1` (configuration not stated), 52.3%. With `CSc1nnc(C2CCN(C(=O)N3CCCC3)CC2)n1C(C)C` the figure was 20.09%; with `CC(C(=O)N1CCCC1)N1CCN(c2ncc(Cl)cn2)CC1` (configuration not stated), 13.8%.

`COc1cc(C(=O)O)ccc1OCC(=O)NCCc1ccccc1`: the INHIBITION is 37.4%. Then `Cc1ccc(OCCN(C)Cc2nccn2C)c(C)c1`, with 55%.

`COCC(=O)N1CCO[C@H]2[C@H](OC)CC[C@@H]21`: the INHIBITION was determined as 50%. Then `Cc1cc(C2CCCN(CCS(=O)(=O)c3ccccc3)C2)n[nH]1` (configuration not stated), with -9.76%; and `Cc1cc(NC2CCCN(Cc3ccc(F)cc3)C2)n2nc(C)cc2n1` (configuration not stated), with 67.3%; and `Cc1nn(C)c2c(NCCn3cccn3)ncnc12`, with -37.2%. Then `CCN1CCC(NC(=O)CN2CC(n3nc(C)cc3C)C2)CC1`, with 23.5%; and `CCN1CC(=O)c2sc(NC(C)C)nc2C1`, with 23.4%.

As to `COc1ncccc1-c1ncccc1NC(=O)C(C)C`, the INHIBITION is 24.3%.

In the case of `O=C(c1ccc(S(=O)(=O)NCc2ccon2)cc1)N1CCCCCC1`, the INHIBITION is recorded as -6.21%. In the case of `CN(C)CC(=O)N1Cc2nnn(C)c2C(COCC2CC2)C1` (configuration not stated), the INHIBITION is 24%.

Consider `COc1cc(OC)cc(C2NC(=O)CN2Cc2ccc(Br)cc2)c1` (configuration not stated), for which the INHIBITION is reported as 45.6%. With `CC(=O)N1CCn2c(COCc3csc(C)n3)cnc2C1C` (configuration not stated) the figure was -14.8%. Then `Cc1nc(Cc2ccccc2)nc2sc(C(=O)O)c(C)c12`, with 53.1%; and `COCCN(Cc1ccc(F)cc1Cl)C(=O)c1ccncc1`, with 21%; and `Cc1nc(NC2CC(C)(C)NC(C)(C)C2)c2c(n1)c(C)nn2C`, with -7.83%. With `CCCc1nc(NCCCOCC)c2c(n1)c(C)nn2CC` the figure was -1.4%.
